The values below come from PubChem BioAssay (EPA / NIEHS).

Several values for one entry are separate records, joined by “and”; a condition that tells them apart may be missing. Equal values may be shown once. Results filed as inconclusive are left out. The source holds several records for some structures; these can differ, active in one and inactive in another. Activity calls are given as the source filed them. How the source made its calls: active means hit-call score of the fitted dose curve at least 0.9, where 1 is the maximum; inconclusive means response in the unintended direction; inactive means score below 0.9.

Cellular tumor antigen p53 (Homo sapiens), sequence (P04637 whole entry, looked up): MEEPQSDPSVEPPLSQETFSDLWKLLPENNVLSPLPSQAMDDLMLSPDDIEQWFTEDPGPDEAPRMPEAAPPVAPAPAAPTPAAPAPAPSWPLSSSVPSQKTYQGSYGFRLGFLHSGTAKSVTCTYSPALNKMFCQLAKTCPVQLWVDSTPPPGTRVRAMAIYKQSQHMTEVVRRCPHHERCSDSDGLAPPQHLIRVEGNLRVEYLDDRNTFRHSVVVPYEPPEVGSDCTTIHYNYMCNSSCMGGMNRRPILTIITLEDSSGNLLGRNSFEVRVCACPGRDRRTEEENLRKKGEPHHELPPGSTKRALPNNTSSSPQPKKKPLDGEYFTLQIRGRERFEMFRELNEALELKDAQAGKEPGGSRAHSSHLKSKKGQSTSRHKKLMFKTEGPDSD

Test system in one assay: not listed separately
The experiment in a line: TOX21_p53_BLA_p4_viability: Viability Assessment in the Tox21 HCT-116 p53 Agonism Beta-lactamase Assay, Phase 4 (AID 2283597).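 Further: hits lower the luminescence signal meaning cytotoxicity.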 Summed up:
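ATP content by CellTiter-Glo luminescence, 30 min RT, read after the beta-lactamase ratio step. Cells: HCT116, 4000/well, compound added after 5 h, exposure 16 h at 37C. Signal loss = reduced viability.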
Turning to `CCC(Cc1c(I)cc(I)c(N)c1I)C(=O)O` (stereo unspecified), the concentration at half-maximal activity (AC50) was 69.9 µM (active) and the result was inactive. As for `CC(=O)CCC(C)C`, the outcome was inactive. As for `O=C1C=CC(=O)N1c1ccccc1`, the half-maximal activity concentration (AC50) was 84.5 µM (active).

Turning to `CC(C)OC=O`, the call was inactive. Still for that read-out and setting: the entry for `Cc1ccc(O)c(-n2nc3ccccc3n2)c1` is “inactive”; for `CCOC(=O)C1CC(=O)C(=C(O)C2CC2)C(=O)C1` (stereo unspecified) it is “inactive”. On the same count and under the same terms, in the case of `CCCCC(CC)COC(=O)c1ccc(N(C)C)cc1` (stereo unspecified) it was “inactive”; in that of `OCC1CCCO1` (stereo unspecified), “inactive”.

On to `F[Si-2](F)(F)(F)(F)F`, for which the call was inactive. On to `CCN=C1C=CC(=C(c2ccc(N(CC)CC)cc2)c2ccc(N(CC)CC)cc2)c2ccccc21`, for which the AC50 was 45.9 µM (active). The same measure, in the same setting: the figure for `C[C@]12CC[C@H]3C(=CCc4cc(O)ccc43)[C@@H]1CCC2=O` is 15.8 µM (active); for `CCCCCCCC/C=C\CCCCCCCC(=O)N(C)CC(=O)O` it is 83.3 µM (active); for `CCc1cc(Cc2cc(CC)c(N)c(CC)c2)cc(CC)c1N` it is 68 µM (active).

On to `O=C(c1ccccc1)c1ccc(O)cc1O`, for which the result was inactive. Regarding `CCN=c1cc2oc3cc(NCC)c(C)cc3c(-c3ccccc3C(=O)OCC)c-2cc1C`, the half-maximal activity concentration (AC50) is 67.5 µM (active) and 58.2 µM (active).

In the case of `CCCCOC(=O)C(C)O` (stereo unspecified), the compound was classed as inactive.

Another assay deals with Cellular tumor antigen p53 (Homo sapiens) (UniProt P04637). The assay can be described thus: TOX21_p53_BLA_p5_ratio: Tox21 HCT-116 p53 Agonism Beta-lactamase Assay, Ratio, Phase 5 (AID 2283599). Summed up:
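HCT-116 p53-bla cells (4000/well) plated 5 h, dosed with compound (217-fold DMSO dilution) for 16 h at 37 C; CCF4-AM substrate 2 h at room temperature. Activity is the 460/530 nm emission ratio (405 nm excitation), fitted in gain-of-signal direction versus DMSO.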
In the case of `CCC(Cc1c(I)cc(I)c(N)c1I)C(=O)O` (stereo unspecified), the result was inactive. Consider `CCCCOC(=O)[C@H](C)O`, for which the result was inactive. On the same count and under the same terms, the entry for `CC(=O)CCC(C)C` is “inactive”. On to `O=C1C=CC(=O)N1c1ccccc1`, for which the AC50 is 85.3 µM (active).

For the compound `CC(C)OC=O`, the result was inactive.

For `Cc1ccc(O)c(-n2nc3ccccc3n2)c1`, the result was inactive. The same measure, in the same setting: the entry for `CC(C)Nc1ccc(NC(C)C)c2c1C(=O)c1ccccc1C2=O` is “inactive”; for `CCCCC(CC)COC(=O)c1ccc(N(C)C)cc1` (stereo unspecified) it is “inactive”. Take `OCC1CCCO1` (stereo unspecified): the outcome was inactive. As for `F[Si-2](F)(F)(F)(F)F`, the outcome was inactive. Consider `CCN=C1C=CC(=C(c2ccc(N(CC)CC)cc2)c2ccc(N(CC)CC)cc2)c2ccccc21`, for which the half-maximal activity concentration (AC50) was 57.2 µM (active). In the case of `C[C@]12CC[C@H]3C(=CCc4cc(O)ccc43)[C@@H]1CCC2=O`, the result was inactive. For the compound `CCCCCCCC/C=C\CCCCCCCC(=O)N(C)CC(=O)O`, the AC50 is 79.6 µM (active). In the case of `CCc1cc(Cc2cc(CC)c(N)c(CC)c2)cc(CC)c1N`, the result was inactive. Same read-out and setting: in the case of `CCOC(OCC)OCC` it was “inactive”; in that of `O=C(c1ccccc1)c1ccc(O)cc1O`, “inactive”. Turning to `CCN=c1cc2oc3cc(NCC)c(C)cc3c(-c3ccccc3C(=O)OCC)c-2cc1C`, the half-maximal activity concentration (AC50) was 21.9 µM (active) and 32 µM (active). For the compound `Cc1ccc([N+](=O)[O-])c(C)c1`, the result was inactive.

Consider `CCCCOC(=O)C(C)O` (stereo unspecified), for which the outcome was inactive.
